# About 79,000 compounds went through this panel and 15% of them were active in at least one assay; those are over-represented in the sample as a whole. Values without a mark were called inactive. Calls of active or inactive are those of the source. Rule as the data show it: active = growth inhibition above about 70%; inactive = the rest.
# Tests used:
# [1] = NCI Yeast Anticancer Drug Screen. Data for the rad52 strain (AID 147);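 also: 0% = growth of vehicle-treated control cultures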; details: S. cerevisiae rad52 mutant growth inhibition, stronger effect = higher value
# Method in brief: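 DNA repair-defective yeast; compound exposure; growth scored against vehicle controls.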
# [2] = NCI Yeast Anticancer Drug Screen. Data for the wt1 strain (AID 149);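 also: 0% = growth of vehicle-treated wt1 cultures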; details: S. cerevisiae wt1 strain (SPY 50644) growth inhibition, stronger effect = higher value
# Method in brief: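 Using yeast strain wt1, compound-induced growth inhibition was determined against vehicle-treated cultures.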
# [3] = NCI Yeast Anticancer Drug Screen. Data for the rad50EPP+ strain (AID 151);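 also: 0% = growth of vehicle-treated control cultures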; details: S. cerevisiae rad50 mutant strain, stronger effect = higher value
# Method in brief: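 rad50EPP+ yeast treated with test compounds. Readout: growth vs vehicle control.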
# [4] = NCI Yeast Anticancer Drug Screen. Data for the mgt1 strain (AID 153); details: S. cerevisiae mgt1 mutant growth inhibition, stronger effect = higher value
# Method in brief: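 Growth inhibition relative to vehicle controls was scored for the mgt1 yeast strain after compound exposure.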
# [5] = NCI Yeast Anticancer Drug Screen. Data for the rad50 strain (AID 155);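 also: 0% = growth of vehicle-only cultures of the same strain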; details: S. cerevisiae rad50 strain growth inhibition, stronger effect = higher value
# Method in brief: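 Relative growth inhibition (compound vs vehicle) was measured in yeast with a defined repair-gene alteration.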
# [6] = NCI Yeast Anticancer Drug Screen. Data for the mec2-1 strain (AID 157); details: S. cerevisiae mec2-1 strain, stronger effect = higher value
# Method in brief: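 Growth inhibition is read against vehicle-treated controls after compound exposure of the mec2-1 yeast strain, which is defective in DNA damage repair or cell cycle control.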
# [7] = NCI Yeast Anticancer Drug Screen. Data for the sgs1 mgt1 strain (AID 161);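 also: 0% = growth of cultures given vehicle only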; details: S. cerevisiae sgs1 mgt1 strain, stronger effect = higher value
# Method in brief: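 Yeast cells carrying a defined DNA-repair defect were exposed to test compounds. Growth inhibition was measured relative to vehicle-treated controls.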
# [8] = NCI Yeast Anticancer Drug Screen. Data for the CLN2oe strain (AID 163);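 also: 0% = growth of vehicle-only control cultures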; details: S. cerevisiae CLN2oe strain, stronger effect = higher value
# Method in brief: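 Compound-treated yeast; growth vs vehicle ctrl = % inhibition. Genetically altered strain (cell-cycle control).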
# [9] = NCI Yeast Anticancer Drug Screen. Data for the cln2 rad14 strain (AID 165);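 also: 0% = growth equal to vehicle treated cultures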; details: S. cerevisiae cln2 rad14 strain, stronger effect = higher value
# Method in brief: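 Growth inhibition, relative to vehicle-treated controls, is the read-out. The test organism is a yeast strain with defined genetic alterations, cln2 rad14.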
# [10] = NCI Yeast Anticancer Drug Screen. Data for the bub3 strain (AID 167); details: S. cerevisiae bub3 mutant strain, stronger effect = higher value
# Method in brief: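 Screening used yeast with an engineered genetic alteration affecting cell cycle control. Compound-exposed cultures were compared with vehicle cultures, and reduced growth was taken as inhibition.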
# [11] = NCI Yeast Anticancer Drug Screen. Data for the wt2 strain (AID 169);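 also: 0% = growth of vehicle-treated yeast cultures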; details: S. cerevisiae wt2 strain growth inhibition, stronger effect = higher value
# Method in brief: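 Compound exposure of yeast; growth compared with vehicle controls; inhibition reported.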
# [12] = NCI Yeast Anticancer Drug Screen. Data for the mlh1 strain (AID 171);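 also: 0% = growth of vehicle-treated control cultures of the same strain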; details: S. cerevisiae mlh1 strain growth inhibition, stronger effect = higher value
# Method in brief: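 Compounds are applied to a genetically altered yeast strain, and its growth is compared with that of vehicle-treated cultures to give percent inhibition.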
# [13] = NCI Yeast Anticancer Drug Screen. Data for the mlh1 rad18 strain (AID 175); details: S. cerevisiae mlh1 rad18 strain growth inhibition, stronger effect = higher value
# Method in brief: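 Cells of a genetically altered yeast strain, deficient in DNA damage repair, were treated with compound. Their growth was then compared with that of vehicle-treated cultures to give inhibition.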
# [14] = NCI Yeast Anticancer Drug Screen. Data for the rad18 strain (AID 177); details: S. cerevisiae rad18 mutant growth inhibition, stronger effect = higher value
# Method in brief: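 Compounds are applied to a repair-deficient yeast strain, and growth is compared with that of vehicle-treated cultures to give percent inhibition.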
# [15] = NCI Yeast Anticancer Drug Screen. Data for the rad14 strain (AID 159);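 also: 0% = growth of vehicle-treated control cultures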; details: S. cerevisiae rad14 strain growth inhibition, stronger effect = higher value
# Method in brief: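 Screen for anticancer potential: a yeast strain altered in DNA damage repair is grown with compound, and reduced growth is quantified against vehicle controls.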
# [16] = NCI Yeast Anticancer Drug Screen. Data for the sgs1 strain (AID 173);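 also: 0% = growth of vehicle-only control cultures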; details: S. cerevisiae sgs1 mutant, stronger effect = higher value
# Method in brief: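 Compounds applied to genetically altered yeast; growth compared with vehicle-treated cultures to give % inhibition.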
# [17] = at 5.0 µM (retest, dose inferred, filed as 0.5)
# [18] = at 50.0 µM (retest, dose inferred, filed as 5.0)
smiles,measurement,setting,value
CCCCCCCCCCCCCCCCP(=O)(O)OCC(N)C(=O)O (stereo unspecified),growth inhibition,[1]; at 1.2 µM,-5%
same,growth inhibition,[1]; at 3.7 µM,-40%
same,growth inhibition,[1]; at 11.0 µM,-38%
same,growth inhibition,[1]; at 33.0 µM,-15%
same,growth inhibition,[1]; at 100.0 µM,95% (active)
same,growth inhibition,[2]; at 1.2 µM,-38%
same,growth inhibition,[2]; at 3.7 µM,-46%
same,growth inhibition,[2]; at 11.0 µM,-46%
same,growth inhibition,[2]; at 33.0 µM,-31%
same,growth inhibition,[2]; at 100.0 µM,97% (active)
same,growth inhibition,[3]; at 1.2 µM,0%
same,growth inhibition,[3]; at 3.7 µM,-5%
same,growth inhibition,[3]; at 11.0 µM,5%
same,growth inhibition,[3]; at 33.0 µM,20%
same,growth inhibition,[3]; at 100.0 µM,69%
same,growth inhibition,[4]; at 1.2 µM,15%
same,growth inhibition,[4]; at 3.7 µM,21%
same,growth inhibition,[4]; at 11.0 µM,7%
same,growth inhibition,[4]; at 33.0 µM,43%
same,growth inhibition,[4]; at 100.0 µM,97% (active)
same,growth inhibition,[5]; at 1.2 µM,-14%
same,growth inhibition,[5]; at 3.7 µM,-14%
same,growth inhibition,[5]; [17],-19%
same,growth inhibition,[5]; at 11.0 µM,-39%
same,growth inhibition,[5]; at 33.0 µM,6%
same,growth inhibition,[5]; [18],46%
same,growth inhibition,[5]; at 50.0 µM,66.9%
same,growth inhibition,[5]; at 100.0 µM,96% (active)
same,growth inhibition,[6]; at 1.2 µM,-22%
same,growth inhibition,[6]; at 3.7 µM,-24%
same,growth inhibition,[6]; [17],-11%
same,growth inhibition,[6]; at 11.0 µM,-25%
same,growth inhibition,[6]; at 33.0 µM,-20%
same,growth inhibition,[6]; [18],3%
same,growth inhibition,[6]; at 50.0 µM,58.8%
same,growth inhibition,[6]; at 100.0 µM,96% (active)
same,growth inhibition,[7]; [17],-11%
same,growth inhibition,[7]; [18],39%
same,growth inhibition,[7]; at 50.0 µM,93.5% (active)
same,growth inhibition,[8]; at 1.2 µM,1%
same,growth inhibition,[8]; at 3.7 µM,-3%
same,growth inhibition,[8]; at 11.0 µM,0%
same,growth inhibition,[8]; at 33.0 µM,-6%
same,growth inhibition,[8]; at 100.0 µM,-8%
same,growth inhibition,[9]; [17],23%
same,growth inhibition,[9]; [18],7%
same,growth inhibition,[9]; at 50.0 µM,60.9%
same,growth inhibition,[10]; at 1.2 µM,-1%
same,growth inhibition,[10]; at 3.7 µM,1%
same,growth inhibition,[10]; [17],-9%
same,growth inhibition,[10]; at 11.0 µM,0%
same,growth inhibition,[10]; at 33.0 µM,-1%
same,growth inhibition,[10]; [18],-8%
same,growth inhibition,[10]; at 50.0 µM,60.1%
same,growth inhibition,[10]; at 100.0 µM,-13%
same,growth inhibition,[11]; at 1.2 µM,-1%
same,growth inhibition,[11]; at 3.7 µM,-2%
same,growth inhibition,[11]; at 11.0 µM,-4%
same,growth inhibition,[11]; at 33.0 µM,-2%
same,growth inhibition,[11]; at 100.0 µM,-3%
same,growth inhibition,[12]; at 1.2 µM,-18%
same,growth inhibition,[12]; at 3.7 µM,-26%
same,growth inhibition,[12]; at 11.0 µM,-53%
same,growth inhibition,[12]; at 33.0 µM,20%
same,growth inhibition,[12]; at 100.0 µM,96% (active)
same,growth inhibition,[13]; [17],-34%
same,growth inhibition,[13]; [18],29%
same,growth inhibition,[13]; at 50.0 µM,73.9% (active)
same,growth inhibition,[14]; at 1.2 µM,-3%
same,growth inhibition,[14]; at 3.7 µM,-8%
same,growth inhibition,[14]; at 11.0 µM,-10%
same,growth inhibition,[14]; at 33.0 µM,14%
same,growth inhibition,[14]; at 100.0 µM,97% (active)
c1cc2c(cc1C1OC[C@H]3[C@@H](c4ccc5c(c4)OCO5)OC[C@@H]13)OCO2 (stereo partly specified),growth inhibition,[1]; at 1.2 µM,-9%
same,growth inhibition,[1]; at 3.7 µM,-16%
same,growth inhibition,[1]; at 11.0 µM,-3%
same,growth inhibition,[1]; at 33.0 µM,-1%
same,growth inhibition,[1]; at 100.0 µM,-6%
same,growth inhibition,[2]; at 1.2 µM,-1%
same,growth inhibition,[2]; at 3.7 µM,-6%
same,growth inhibition,[2]; at 11.0 µM,1%
same,growth inhibition,[2]; at 33.0 µM,-20%
same,growth inhibition,[2]; at 100.0 µM,-8%
same,growth inhibition,[3]; at 1.2 µM,-7%
same,growth inhibition,[3]; at 3.7 µM,-16%
same,growth inhibition,[3]; at 11.0 µM,3%
same,growth inhibition,[3]; at 33.0 µM,16%
same,growth inhibition,[3]; at 100.0 µM,2%
same,growth inhibition,[5]; at 1.2 µM,-16%
same,growth inhibition,[5]; at 3.7 µM,-19%
same,growth inhibition,[5]; [17],2%
same,growth inhibition,[5]; at 11.0 µM,-16%
same,growth inhibition,[5]; at 33.0 µM,-22%
same,growth inhibition,[5]; [18],3%
same,growth inhibition,[5]; at 50.0 µM,15.3%
same,growth inhibition,[5]; at 100.0 µM,8%
same,growth inhibition,[6]; at 1.2 µM,-2%
same,growth inhibition,[6]; at 3.7 µM,-4%
same,growth inhibition,[6]; [17],2%
same,growth inhibition,[6]; at 11.0 µM,-4%
same,growth inhibition,[6]; at 33.0 µM,-5%
same,growth inhibition,[6]; [18],8%
same,growth inhibition,[6]; at 50.0 µM,-0.6%
same,growth inhibition,[6]; at 100.0 µM,-1%
same,growth inhibition,[15]; at 1.2 µM,1%
same,growth inhibition,[15]; at 3.7 µM,6%
same,growth inhibition,[15]; at 11.0 µM,17%
same,growth inhibition,[15]; at 33.0 µM,26%
same,growth inhibition,[15]; at 100.0 µM,28%
same,growth inhibition,[7]; [17],7%
same,growth inhibition,[7]; [18],20%
same,growth inhibition,[7]; at 50.0 µM,60%
same,growth inhibition,[8]; at 1.2 µM,-7%
same,growth inhibition,[8]; at 3.7 µM,-9%
same,growth inhibition,[8]; at 11.0 µM,-10%
same,growth inhibition,[8]; at 33.0 µM,-9%
same,growth inhibition,[8]; at 100.0 µM,-7%
same,growth inhibition,[9]; [17],-2%
same,growth inhibition,[9]; [18],-8%
same,growth inhibition,[9]; at 50.0 µM,10.8%
same,growth inhibition,[10]; at 1.2 µM,14%
same,growth inhibition,[10]; at 3.7 µM,26%
same,growth inhibition,[10]; [17],70% (active)
same,growth inhibition,[10]; at 11.0 µM,37%
same,growth inhibition,[10]; at 33.0 µM,46%
same,growth inhibition,[10]; [18],83% (active)
same,growth inhibition,[10]; at 50.0 µM,75.8% (active)
same,growth inhibition,[10]; at 100.0 µM,39%
same,growth inhibition,[11]; at 1.2 µM,-1%
same,growth inhibition,[11]; at 3.7 µM,2%
same,growth inhibition,[11]; at 11.0 µM,7%
same,growth inhibition,[11]; at 33.0 µM,24%
same,growth inhibition,[11]; at 100.0 µM,12%
same,growth inhibition,[12]; at 1.2 µM,-16%
same,growth inhibition,[12]; at 3.7 µM,-8%
same,growth inhibition,[12]; at 11.0 µM,-8%
same,growth inhibition,[12]; at 33.0 µM,-8%
same,growth inhibition,[12]; at 100.0 µM,-6%
same,growth inhibition,[16]; at 1.2 µM,-16%
same,growth inhibition,[16]; at 3.7 µM,-11%
same,growth inhibition,[16]; at 11.0 µM,3%
same,growth inhibition,[16]; at 33.0 µM,9%
same,growth inhibition,[16]; at 100.0 µM,15%
same,growth inhibition,[13]; [17],7%
same,growth inhibition,[13]; [18],17%
same,growth inhibition,[13]; at 50.0 µM,27.6%
same,growth inhibition,[14]; at 1.2 µM,-10%
same,growth inhibition,[14]; at 3.7 µM,-6%
same,growth inhibition,[14]; at 11.0 µM,-4%
same,growth inhibition,[14]; at 33.0 µM,-8%
same,growth inhibition,[14]; at 100.0 µM,-11%

# Source: PubChem BioAssay (NCI)
